Our source for the composite z-score and z-score values is PubChem BioAssay.

Assay [1] in a line: small molecules captured by biotinylated probe aFSTL3 – biochemical, small-molecule microarray, fluorescence 635/667, stem cell growth factor project, primary screen (AID 1064).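 Further: measures binding of the biotinylated anti-FSTL3 antibody to printed compounds.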 Particulars: higher = more signal.
Assay [2] in a line: binders from COS7 lysate, DM2A8 probe, primary screen, torsin A project, cell lysate, small-molecule microarray, fluorescence 635/667 (AID 1065). The following applies: higher = more signal, COS7 lysate expressing mutant human TOR1A.
The nature of assay [3]: small molecules captured by biotinylated probe aFGF2 – biochemical, small-molecule microarray, fluorescence 635/667, stem cell growth factor project, primary screen (AID 1067).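 Further: measures binding of biotinylated aFGF2 protein to printed compounds on slides; z-score merges feature fluorescence and signal-to-noise across triplicate slides.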 The following applies: higher = more signal.
A short description of assay [4]: small molecules captured by biotinylated probe aFGF10 – biochemical, small-molecule microarray, fluorescence 635/667, stem cell growth factor project, primary screen (AID 1071).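 Further: score merges 667 nm spot intensity and signal to noise from triplicate slides.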 Particulars: higher = more signal.
In assay [5] the target is Neurogenic locus notch homolog protein 2 (Homo sapiens) (UniProt Q04721). In words: small molecules binding Notch2 protein – biochemical, small-molecule microarray, 635 nm fluorescence, stem cell growth factors, primary screen (AID 1073). The following applies: higher = more signal.
The target of assay [6] is Pro-neuregulin-1, membrane-bound isoform (Homo sapiens) (UniProt Q02297). The experiment in a line: small molecules binding neuregulin-1 protein – biochemical, small-molecule microarray, fluorescence 635/667, psychiatric disease protein project, primary screen (AID 1075).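 Further: score combines 667 nm spot fluorescence with signal to noise.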 The following applies: NRG1 binding, 635 nm fluorescence, higher = more signal.
The subject of assay [7] is Neuregulin-1 EGF-like domain. In words: small molecules binding NRG1 EGF domain – biochemical, small-molecule microarray, 635 nm fluorescence, primary screen (AID 1081).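 Further: binding of the protein to compounds printed on small-molecule microarray slides.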 The following applies: higher = more signal.
The nature of assay [8]: FRG1 expression reporter modulators in myotubes – cell-based, C2C12 myotubes, firefly/Renilla luciferase, luminescence, FRG1 inhibition for FSHD, primary screen (AID 1084). Particulars: FRG1 promoter luciferase, higher = more signal, called active from +8 up or from −8 down.
Assay [9] in a line: small molecules captured by biotinylated probe aFST – biochemical, small-molecule microarray, fluorescence 635/667, stem cell growth factor project, primary screen (AID 1086).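 Further: score merges 667 nm fluorescence with signal-to-noise of each printed compound spot.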 The following applies: higher = more signal.
The nature of assay [10]: binders of probe aHhip on microarray, primary screen, stem cell growth factor project, biochemical, small-molecule microarray, fluorescence 635/667 (AID 1087).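 Further: score merges spot fluorescence at 667nm with spot signal to noise ratio.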 Particulars: higher = more signal.
Assay [11] concerns PRMT1 (protein arginine N-methyltransferase 1). In words: small molecules binding arginine methyltransferase PRMT1 – biochemical, small-molecule microarray, 635 nm fluorescence, primary screen (AID 1088).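 Further: binding of Prmt1 protein to compounds spotted on small-molecule microarray slides.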 The following applies: higher = more signal.
Assay [12] in a line: growth effects on S. cerevisiae YJM789 – YJM789 clinical isolate, OD600, 24 h, basal, primary screen (AID 1089).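 Further: growth of clinical yeast isolate S. cerevisiae YJM 789 seeded 1000 cells per well; test concentration not given here.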 The following applies: higher = more signal, called active from +8 up or from −8 down.
Assay [13] in a line: S. pombe growth modifiers, basal conditions – strain 972, OD600, 24 h, no modulator, primary screen (AID 1090).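 Further: basal condition with compound alone and no growth modifier present; test concentration not given here.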 Particulars: S. pombe 972 growth, higher = more signal, called active from +8 up or from −8 down.
The nature of assay [14]: budding yeast growth modifiers under rapamycin – strain BY4716, OD600, 96 h, primary screen (AID 1091). Further: test concentration not given here. The following applies: S. cerevisiae BY4716 + rapamycin, higher = more signal, called active from +8 up or from −8 down.
For assay [15], the target named is Torsin-1A-interacting protein 2 (Homo sapiens) (UniProt Q8NFQ8). In words: small molecules binding lysate-expressed LULL1 – cell lysate, human LULL1 lysate, 635/667 nm fluorescence, primary screen (AID 1092).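 Further: probe is lysate of COS7 cells overexpressing human LULL1; score merges per-feature 667 nm fluorescence with signal-to-noise.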 Particulars: small-molecule microarray, hLULL1 lysate binding, 635 nm fluorescence; higher = more signal.
Assay [16] can be described thus: optical density change of DRC41 E. coli – strain DRC41, OD650, 24 h, E. coli filamentation project, primary screen (AID 1093).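 Further: MC1000 strain lacking acrAB efflux and sulA so SOS filamentation is blocked; test concentration not given here.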 The following applies: E. coli DRC41 growth, higher = more signal, called active from +8 up or from −8 down.
The nature of assay [17]: probe aLefty2 binding to arrayed compounds – biochemical, biotinylated probe, 635/667 nm fluorescence, primary screen (AID 1094).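 Further: score merges spot fluorescence near 667 nm with spot signal-to-noise ratio.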 The following applies: small-molecule microarray, higher = more signal.
In assay [18] the test system is Noggin (protein binding on small-molecule microarray). In words: small molecules binding Noggin protein – biochemical, 635/667 nm fluorescence, primary screen (AID 1095).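 Further: score merges 667 nm feature fluorescence with signal to noise over triplicate slides.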 Particulars: 635 nm fluorescence, higher = more signal.
The target of assay [19] is Neurogenic locus notch homolog protein 3 (Homo sapiens) (UniProt Q9UM47). The experiment in a line: small molecules binding NOTCH3 protein – biochemical, 635/667 nm fluorescence, primary screen (AID 1096). Particulars: small-molecule microarray, 635 nm fluorescence, higher = more signal.
A short description of assay [20]: probe aEGFR binding to arrayed compounds – biochemical, biotinylated probe, 635/667 nm fluorescence, primary screen (AID 1097).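 Further: probe is a biotinylated anti-EGFR antibody binding compounds printed on slides; score combines fluorescence near 667 nm and signal to noise of each spot.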 Particulars: small-molecule microarray, higher = more signal.

The source made the active and inactive calls.

Chain of Neurogenic locus notch homolog protein 3 (Homo sapiens) (Q9UM47 whole entry, looked up): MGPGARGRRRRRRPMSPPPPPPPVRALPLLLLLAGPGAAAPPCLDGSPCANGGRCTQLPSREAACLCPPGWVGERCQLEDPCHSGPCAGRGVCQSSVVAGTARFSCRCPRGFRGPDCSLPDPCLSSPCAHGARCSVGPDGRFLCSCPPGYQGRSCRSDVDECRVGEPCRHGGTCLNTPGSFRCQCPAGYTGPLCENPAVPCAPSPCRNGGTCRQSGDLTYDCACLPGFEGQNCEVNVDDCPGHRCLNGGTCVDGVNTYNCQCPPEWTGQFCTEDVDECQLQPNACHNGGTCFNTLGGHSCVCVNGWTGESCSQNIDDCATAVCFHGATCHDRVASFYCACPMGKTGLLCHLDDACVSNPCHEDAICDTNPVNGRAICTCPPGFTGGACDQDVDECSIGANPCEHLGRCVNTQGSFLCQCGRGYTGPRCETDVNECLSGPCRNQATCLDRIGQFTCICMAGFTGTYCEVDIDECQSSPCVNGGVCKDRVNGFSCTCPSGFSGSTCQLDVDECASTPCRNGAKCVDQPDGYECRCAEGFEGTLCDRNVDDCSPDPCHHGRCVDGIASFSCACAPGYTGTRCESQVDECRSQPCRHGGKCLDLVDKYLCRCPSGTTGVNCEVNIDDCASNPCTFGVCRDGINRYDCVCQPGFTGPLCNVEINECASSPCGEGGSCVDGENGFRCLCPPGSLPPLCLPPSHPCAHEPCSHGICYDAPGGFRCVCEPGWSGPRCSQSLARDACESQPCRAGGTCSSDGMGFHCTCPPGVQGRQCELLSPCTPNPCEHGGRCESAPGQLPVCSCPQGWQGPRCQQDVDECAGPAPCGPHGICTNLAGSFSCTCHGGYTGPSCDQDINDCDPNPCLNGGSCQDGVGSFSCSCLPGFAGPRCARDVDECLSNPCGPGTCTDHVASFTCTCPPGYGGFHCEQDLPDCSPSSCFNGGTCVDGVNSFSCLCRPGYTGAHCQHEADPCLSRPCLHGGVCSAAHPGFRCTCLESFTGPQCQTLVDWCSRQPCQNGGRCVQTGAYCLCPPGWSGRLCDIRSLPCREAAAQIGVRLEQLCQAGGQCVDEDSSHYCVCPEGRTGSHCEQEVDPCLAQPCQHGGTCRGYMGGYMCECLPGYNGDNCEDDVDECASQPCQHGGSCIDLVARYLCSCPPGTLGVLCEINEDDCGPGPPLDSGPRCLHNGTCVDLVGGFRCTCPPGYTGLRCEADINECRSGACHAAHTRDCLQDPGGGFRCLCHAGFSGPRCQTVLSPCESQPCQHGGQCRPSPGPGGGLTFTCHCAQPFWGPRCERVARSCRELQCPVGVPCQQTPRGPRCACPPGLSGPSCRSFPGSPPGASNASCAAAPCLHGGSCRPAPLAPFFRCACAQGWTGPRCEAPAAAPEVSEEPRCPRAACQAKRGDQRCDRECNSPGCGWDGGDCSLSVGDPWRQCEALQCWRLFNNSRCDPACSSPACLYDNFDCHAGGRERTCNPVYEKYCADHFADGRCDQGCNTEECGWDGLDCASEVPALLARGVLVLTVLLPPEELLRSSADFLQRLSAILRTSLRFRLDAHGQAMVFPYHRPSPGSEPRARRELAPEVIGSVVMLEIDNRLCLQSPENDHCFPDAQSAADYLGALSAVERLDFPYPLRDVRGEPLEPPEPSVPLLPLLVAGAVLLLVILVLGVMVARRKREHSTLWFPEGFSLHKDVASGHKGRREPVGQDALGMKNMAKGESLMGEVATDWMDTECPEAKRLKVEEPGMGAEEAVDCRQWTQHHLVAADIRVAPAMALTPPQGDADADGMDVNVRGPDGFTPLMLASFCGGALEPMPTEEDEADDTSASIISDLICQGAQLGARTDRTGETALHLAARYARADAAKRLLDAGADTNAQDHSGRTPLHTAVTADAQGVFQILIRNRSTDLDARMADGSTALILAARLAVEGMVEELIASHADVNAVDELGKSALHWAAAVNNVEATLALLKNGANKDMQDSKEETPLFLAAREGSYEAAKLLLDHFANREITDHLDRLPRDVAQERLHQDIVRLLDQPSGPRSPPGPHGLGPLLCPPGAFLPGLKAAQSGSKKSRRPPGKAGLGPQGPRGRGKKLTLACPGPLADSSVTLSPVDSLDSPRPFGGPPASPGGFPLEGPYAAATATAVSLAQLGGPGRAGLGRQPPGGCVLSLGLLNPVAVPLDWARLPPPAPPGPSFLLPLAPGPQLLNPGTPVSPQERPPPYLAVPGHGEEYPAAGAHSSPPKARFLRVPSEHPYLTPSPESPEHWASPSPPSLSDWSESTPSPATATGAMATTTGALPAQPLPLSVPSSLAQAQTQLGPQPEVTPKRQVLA
Chain of Torsin-1A-interacting protein 2 (Homo sapiens) (Q8NFQ8 whole entry, looked up): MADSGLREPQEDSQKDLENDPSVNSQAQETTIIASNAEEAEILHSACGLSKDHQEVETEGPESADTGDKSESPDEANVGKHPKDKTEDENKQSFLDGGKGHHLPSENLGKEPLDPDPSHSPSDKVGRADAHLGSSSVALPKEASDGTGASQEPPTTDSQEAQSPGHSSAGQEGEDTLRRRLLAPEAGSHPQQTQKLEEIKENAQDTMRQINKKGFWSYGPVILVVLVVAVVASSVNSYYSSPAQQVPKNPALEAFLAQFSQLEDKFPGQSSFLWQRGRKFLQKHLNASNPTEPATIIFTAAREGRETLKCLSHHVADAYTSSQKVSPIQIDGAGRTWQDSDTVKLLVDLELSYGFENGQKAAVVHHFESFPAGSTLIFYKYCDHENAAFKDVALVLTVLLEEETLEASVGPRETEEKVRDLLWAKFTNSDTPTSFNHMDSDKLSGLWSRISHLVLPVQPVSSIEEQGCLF
Chain of Pro-neuregulin-1, membrane-bound isoform (Homo sapiens) (Q02297 whole entry, looked up, the tested form may be a part, canonical isoform): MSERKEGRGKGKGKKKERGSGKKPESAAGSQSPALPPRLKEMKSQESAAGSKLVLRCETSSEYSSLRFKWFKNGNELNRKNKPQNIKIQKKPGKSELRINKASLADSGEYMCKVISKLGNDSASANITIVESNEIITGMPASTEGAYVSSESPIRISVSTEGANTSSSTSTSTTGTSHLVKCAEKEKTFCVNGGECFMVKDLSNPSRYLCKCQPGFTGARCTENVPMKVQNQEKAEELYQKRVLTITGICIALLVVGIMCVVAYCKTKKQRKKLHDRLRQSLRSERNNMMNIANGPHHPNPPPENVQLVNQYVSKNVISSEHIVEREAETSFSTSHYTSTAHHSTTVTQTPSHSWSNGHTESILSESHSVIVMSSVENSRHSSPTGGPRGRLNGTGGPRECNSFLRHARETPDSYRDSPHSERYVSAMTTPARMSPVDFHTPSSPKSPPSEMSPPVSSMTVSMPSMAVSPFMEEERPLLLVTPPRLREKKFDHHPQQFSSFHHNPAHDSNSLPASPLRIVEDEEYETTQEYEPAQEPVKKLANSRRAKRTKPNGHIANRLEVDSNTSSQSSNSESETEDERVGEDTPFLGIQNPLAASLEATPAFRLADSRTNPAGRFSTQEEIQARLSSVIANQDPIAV

For `CC(C)C(=C=CC[C@H](O)c1ccccc1OCCO)C[C@H](O)c1cc(Cl)cc(Cl)c1O`, the composite z-score is -0.435 in [1]; 0.807 in assay [2]; -0.0266 in assay [3]; 0.742 in assay [4]; 0.648 in [5]; 1.6 in [6]. The composite z-score was 0.889 in assay [7]; 0.454 in assay [9]; 0.0505 in assay [10]; 1.55 in [11]; 2.71 in assay [15]; -0.226 in [17]. Besides, the composite z-score was 0.811 in assay [18], 1.03 in assay [19] and 0.0284 in assay [20]. Moreover, the z-score in [8] is -0.926 (inactive); in assay [12], -0.088 (inactive); in assay [13], -2.34 (inactive); in [14] it was -0.16 (inactive); in assay [16], -0.0708 (inactive).
With `COc1ccc(C(O)C2C=CC3C(=O)N(C)C(=O)C3N2N(c2ccccc2)c2ccccc2)cc1` (stereo not given), the composite z-score was determined as 0.967 in assay [1]; 1.17 in [2]; 0.0148 in assay [3]; 0.209 in [4]; 1.41 in [5]; 0.941 in assay [6]. For the same compound, the composite z-score is 1.22 in assay [7]; 0.982 in [9]; 0.0972 in assay [10]; 0.923 in assay [11]; 2.18 in assay [15]; 0.276 in assay [17]. The values for the composite z-score in assay [18], in assay [19] and in [20] were 0.269, 0.791 and -0.111, respectively. For the same compound, the z-score was 0.57 (inactive) in assay [8]; -0.054 (inactive) in [12]; 0.733 (inactive) in assay [13]; 1.08 (inactive) in [14]; -0.994 (inactive) in assay [16].
As for `COc1ccc([Si](C)(C)[C@@H]2[C@@H](CC(=O)N(CCO)Cc3ccccc3)O[C@]3(C(=O)N(Cc4ccc(N5C(=O)c6cccc7cccc5c67)cc4)c4ccccc43)[C@H]2C)cc1`, the composite z-score in assay [1] was -0.0031; in assay [2], 0.407; in assay [3], -0.0876; in assay [4], 0.181; in [5], 0.494; in assay [6], 0.933. Also, the composite z-score in [7] was 0.956; in assay [9], -0.0542; in assay [10] it was -0.353; in assay [11] it was 1.57; in assay [15], 1.63; in assay [17], -0.0785. Also, the composite z-score is 0.77 in [18], 0.223 in [19] and -0.116 in assay [20]. The z-score in assay [8] was -1.76 (inactive); in assay [12], 0.655 (inactive); in assay [13], 0.27 (inactive); in assay [14] it was 3.51 (inactive); in assay [16], 0.309 (inactive).
`COc1ccc([Si](C)(C)[C@H]2[C@H](CCO)O[C@@]3(C(=O)N(Cc4cccc(N(C=O)c5ccccc5)c4)c4ccccc43)[C@@H]2C)cc1`: the composite z-score is -0.364 in assay [1]; 0.35 in [2]; 0.0155 in [3]; 1.09 in [4]; 1.14 in assay [5]; 0.97 in [6]. The composite z-score was 1.08 in assay [7]; 0.638 in assay [9]; -0.236 in assay [10]; 1.56 in [11]; 2.91 in assay [15]; 0.0893 in [17]. Further, the composite z-score in [18] stood at 0.785; in assay [19], 1.07; in assay [20], 0.0004. The z-score is -0.837 (inactive) in assay [8]; 1.08 (inactive) in assay [12]; 0.604 (inactive) in assay [13]; 10.6 (active) in assay [14]; 2.01 (inactive) in assay [16].
Consider `C=C(CCCC)/C(=C/C[C@@H](OC(C)=O)c1ccc(CO)o1)c1cnc2ccccc2c1`, for which the composite z-score is -0.593 in assay [1]; 0.361 in [2]; -0.0744 in assay [3]; 1.14 in assay [4]; 1.31 in assay [5]; 1.31 in [6]. For the same compound, the composite z-score in assay [7] is 1.28; in assay [9], 0.128; in assay [10], -0.179; in [11] it was 1.54; in [15] it was 1.92; in assay [17], -0.11. The composite z-score was 1.57 in assay [18], 1.11 in [19] and -0.0007 in assay [20]. Also, the z-score in assay [8] was -0.16 (inactive); in assay [12] it was 1.5 (inactive); in assay [13] it was -0.57 (inactive); in [14], 0.824 (inactive); in [16], 0.688 (inactive).
In the case of `CCCCCCc1nc(Cc2cc(OC)c(OC)c(OC)c2)cc2c1[Si](C(C)C)(C(C)C)O[C@H]2c1ccccc1`, the composite z-score is -0.557 in assay [1]; 0.251 in assay [2]; -0.0599 in [3]; 0.0804 in [4]; 0.191 in assay [5]; -0.0387 in assay [6]. For the same compound, the composite z-score in [7] was -0.712; in assay [9] it was 0.0506; in assay [10], 0.0677; in assay [11], 0.811; in assay [15], -0.0751; in assay [17], -0.176. The composite z-score in [18] is 0.619; in [19], 0.819; in assay [20], -0.0975. In addition, the z-score in [8] is -0.361 (inactive); in assay [12], 0.153 (inactive); in [13], 0.87 (inactive); in [14], 0.0217 (inactive); in [16], -1.41 (inactive).
In the case of `COc1cc(CO)cc(I)c1O[C@H]1C=C(C(=O)NCCO)C[C@@H](NC2CCCCCC2)[C@@H]1O`, the composite z-score in [1] was -0.606; in [2], 0.174; in assay [3], -0.0114; in assay [4], 0.998; in assay [5], 0.618; in assay [6], -0.0274. Also, the composite z-score in assay [7] was 0.716; in assay [9] it was -0.0564; in assay [10] it was -0.0994; in [11], 1.53; in assay [15], 1.86; in assay [17] it was -0.166. Also, the composite z-score is 1.22 in assay [18], 1.01 in assay [19] and -0.0564 in [20]. Besides, the z-score in assay [8] was 0.999 (inactive); in assay [12] it was 0.543 (inactive); in assay [13], -8.18 (active); in assay [14] it was -0.397 (inactive); in [16] it was 1.37 (inactive).
As to `CCCCCC1=C2CNC(Cc3ccccc3)(C(=O)OC)C=C2C(C)C1=O` (stereo not given), the composite z-score in [1] was 1.16; in assay [2] it was 0.249; in assay [3] it was -0.0593; in assay [4] it was 0.279; in [5] it was 0.227; in assay [6], 0.932. The composite z-score in [7] is 0.446; in assay [9] it was 0.602; in assay [10] it was 0.604; in assay [11], -0.488; in assay [15], 2.5; in [17] it was 0.226. The composite z-score in [18] was -1.49; in assay [19] it was -0.638; in [20], -0.0632. Besides, the z-score in assay [8] is 1.53 (inactive); in assay [12], 0.194 (inactive); in assay [13], -0.331 (inactive); in assay [14], 1.2 (inactive); in [16], -0.791 (inactive).
Consider `COC(=O)[C@@]1(Cc2ccc(F)cc2)[C@H]2c3cc(C(=O)N4CCCC4)n(Cc4ccccn4)c3C[C@H]2CN1C(=O)c1ccccc1`, for which the composite z-score in assay [1] was 0.116; in [2], -0.89; in [3], 0.272; in [4], 1.22; in assay [5] it was 1.71; in assay [6], 1.29. In addition, the composite z-score in assay [7] is 1.4; in [9] it was 0.987; in assay [10], 0.685; in assay [11], 0.159; in assay [15], 3.32; in assay [17], 0.361. The composite z-score in assay [18] was -0.108; in [19], 0.841; in assay [20], 0.33. Further, the z-score in assay [8] was 0.755 (inactive); in [12], 0.269 (inactive); in assay [13], -0.289 (inactive); in [14], 0.856 (inactive); in [16], -1.76 (inactive).
